Consider 7 molecules from PubChem BioAssay (NCI).

About 79,000 compounds went through this panel and 15% of them were active in at least one assay; those are over-represented in the sample as a whole. A number with no mark means an inactive call. Activity calls are given as the source filed them. No stated cut-off is given here; in the data, active means growth inhibition above about 70%; inactive means the rest.

Assay [1] in a line: NCI Yeast Anticancer Drug Screen. Data for the rad50 strain (AID 155).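 Further: 0% = growth of vehicle-only cultures of the same strain.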 Particulars: S. cerevisiae rad50 strain growth inhibition, active compounds read high. Summed up:
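Vehicle-treated cultures provide the reference for the growth inhibition reported for compound-exposed, repair-deficient yeast.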

Assay [2] is described as follows: NCI Yeast Anticancer Drug Screen. Data for the mec2-1 strain (AID 157). Particulars: S. cerevisiae mec2-1 strain, active compounds read high. The gist of the method:
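Using mec2-1 yeast: add compound, measure growth, express inhibition versus vehicle-treated cultures.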

The nature of assay [3]: NCI Yeast Anticancer Drug Screen. Data for the sgs1 mgt1 strain (AID 161).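 Further: 0% = growth of cultures given vehicle only.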 Particulars: S. cerevisiae sgs1 mgt1 strain, active compounds read high. Summed up:
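Percent growth inhibition was derived by comparing compound-exposed mutant yeast with vehicle-exposed cultures. The strain carries alterations in DNA damage repair.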

The nature of assay [4]: NCI Yeast Anticancer Drug Screen. Data for the cln2 rad14 strain (AID 165).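 Further: 0% = growth equal to vehicle treated cultures.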 Particulars: S. cerevisiae cln2 rad14 strain, active compounds read high. Summed up:
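Yeast strain cln2 rad14, bearing defects in cell cycle control and DNA repair, serves as the test system; values reflect growth inhibition compared with vehicle.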

Assay [5] in a line: NCI Yeast Anticancer Drug Screen. Data for the bub3 strain (AID 167). Particulars: S. cerevisiae bub3 mutant strain, active compounds read high. Summed up: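 Mutant yeast screening strain plus compound; vehicle-treated cultures serve as the 0% inhibition reference.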
Assay [6] can be described thus: NCI Yeast Anticancer Drug Screen. Data for the mlh1 rad18 strain (AID 175). Particulars: S. cerevisiae mlh1 rad18 strain growth inhibition, active compounds read high. Summed up:
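Steps: expose repair-defective yeast to compound; measure growth; express inhibition against vehicle-treated controls.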

Setting [7] is: at 5.0 µM (retest, dose inferred, filed as 0.5).
Where [8] appears, read: at 50.0 µM (retest, dose inferred, filed as 5.0).

In the case of `COc1cc(C(=O)CBr)c2ccc(Cl)cc2n1`, the growth inhibition in assay [1] (setting [7]) was 73% (active); in assay [1] (setting [8]) it was 97% (active); in assay [1] (at 50.0 µM) it was 84.8% (active); in assay [2] (setting [7]), 90% (active); in assay [2] (setting [8]), 98% (active); in assay [2] (at 50.0 µM) it was 69.2%. Moreover, the growth inhibition is 94% (active) in assay [3] (setting [7]); 97% (active) in assay [3] (setting [8]); 94% (active) in assay [3] (at 50.0 µM); 59% in assay [4] (setting [7]); 97% (active) in assay [4] (setting [8]); 95.3% (active) in assay [4] (at 50.0 µM). Moreover, the growth inhibition in assay [5] (setting [7]) is 87% (active); in assay [5] (setting [8]), 97% (active); in assay [5] (at 50.0 µM) it was 70.3% (active); in assay [6] (setting [7]) it was 93% (active); in assay [6] (setting [8]), 97% (active); in assay [6] (at 50.0 µM) it was 91.4% (active).
Take `CC1CCN(CCCOC(=O)c2ccccc2)CC1`: the growth inhibition is 25% in assay [1] (setting [7]); 40% in assay [1] (setting [8]); 58.9% in assay [1] (at 50.0 µM); 13% in assay [2] (setting [7]); 56% in assay [2] (setting [8]); 30.5% in assay [2] (at 50.0 µM). In addition, the growth inhibition was 35% in assay [3] (setting [7]); 66% in assay [3] (setting [8]); 62.1% in assay [3] (at 50.0 µM); 25% in assay [4] (setting [7]); 54% in assay [4] (setting [8]); 77% (active) in assay [4] (at 50.0 µM). The growth inhibition in assay [5] (setting [7]) was 31%; in assay [5] (setting [8]), 64%; in assay [5] (at 50.0 µM), 63.2%; in assay [6] (setting [7]), 52%; in assay [6] (setting [8]), 74% (active); in assay [6] (at 50.0 µM) it was 55%.
As to `CCCCCCCCCCCCCC/[N+]([O-])=C/c1ccc([N+](=O)[O-])o1`, the growth inhibition in assay [1] (setting [7]) was 7%; in assay [1] (setting [8]), 18%; in assay [1] (at 50.0 µM), 50.1%; in assay [2] (setting [7]), 2%; in assay [2] (setting [8]), 10%; in assay [2] (at 50.0 µM), 45.3%. Also, the growth inhibition in assay [3] (setting [7]) was 8%; in assay [3] (setting [8]), 70% (active); in assay [3] (at 50.0 µM), 50.1%; in assay [4] (setting [7]), 8%; in assay [4] (setting [8]), 13%; in assay [4] (at 50.0 µM), 29.8%. Further, the growth inhibition in assay [5] (setting [7]) is 0%; in assay [5] (setting [8]), 14%; in assay [5] (at 50.0 µM) it was 78% (active); in assay [6] (setting [7]), 8%; in assay [6] (setting [8]) it was 79% (active); in assay [6] (at 50.0 µM), 54.2%.
For `O=[N+]([O-])c1ccc(C(Cl)Cc2ccc(Cl)cc2)cc1` (stereo unspecified), the growth inhibition in assay [1] (setting [7]) was 10%; in assay [1] (setting [8]), 66%; in assay [1] (at 50.0 µM) it was 90.2% (active); in assay [2] (setting [7]), 7%; in assay [2] (setting [8]), 64%; in assay [2] (at 50.0 µM) it was 82.5% (active). Moreover, the growth inhibition was 22% in assay [3] (setting [7]); 91% (active) in assay [3] (setting [8]); 93.7% (active) in assay [3] (at 50.0 µM); -8% in assay [4] (setting [7]); 61% in assay [4] (setting [8]); 62.6% in assay [4] (at 50.0 µM). The growth inhibition in assay [5] (setting [7]) was 20%; in assay [5] (setting [8]) it was 82% (active); in assay [5] (at 50.0 µM) it was 94.3% (active); in assay [6] (setting [7]), -18%; in assay [6] (setting [8]) it was 71% (active); in assay [6] (at 50.0 µM) it was 89.1% (active).
Take `CCCCCCCCCCCCOC(=O)C[N+]1(C)CCCCC1`: the growth inhibition in assay [1] (setting [7]) was 92% (active); in assay [1] (setting [8]), 99% (active); in assay [1] (at 50.0 µM), 43.5%; in assay [2] (setting [7]), 93% (active); in assay [2] (setting [8]), 99% (active); in assay [2] (at 50.0 µM) it was 99.8% (active). Further, the growth inhibition is 99% (active) in assay [3] (setting [7]); 99% (active) in assay [3] (setting [8]); 39.4% in assay [3] (at 50.0 µM); 67% in assay [4] (setting [7]); 99% (active) in assay [4] (setting [8]); 98.5% (active) in assay [4] (at 50.0 µM). The growth inhibition in assay [5] (setting [7]) was 99% (active); in assay [5] (setting [8]), 99% (active); in assay [5] (at 50.0 µM), 99.7% (active); in assay [6] (setting [7]), 33%; in assay [6] (setting [8]), 99% (active); in assay [6] (at 50.0 µM) it was 99.5% (active).
For the molecule `Nc1nnc(-c2cc(=O)c3cc(Cl)ccc3o2)s1`, the growth inhibition in assay [1] (setting [7]) is -1%; in assay [1] (setting [8]), 13%; in assay [1] (at 50.0 µM), 60%; in assay [2] (setting [7]), -1%; in assay [2] (setting [8]) it was 8%; in assay [2] (at 50.0 µM), 20.4%. Moreover, the growth inhibition is -2% in assay [3] (setting [7]); 6% in assay [3] (setting [8]); 20.1% in assay [3] (at 50.0 µM); -2% in assay [4] (setting [7]); 11% in assay [4] (setting [8]); 10.7% in assay [4] (at 50.0 µM). For the same molecule, the growth inhibition was 3% in assay [5] (setting [7]); 11% in assay [5] (setting [8]); 22.4% in assay [5] (at 50.0 µM); -1% in assay [6] (setting [7]); 10% in assay [6] (setting [8]); 10.4% in assay [6] (at 50.0 µM).
For the molecule `Cc1nc2c(Cl)nc(Cl)nc2s1`, the growth inhibition was -10% in assay [1] (setting [7]); 98% (active) in assay [1] (setting [8]); 98.5% (active) in assay [1] (at 50.0 µM); 35% in assay [2] (setting [7]); 98% (active) in assay [2] (setting [8]); 98.5% (active) in assay [2] (at 50.0 µM). The growth inhibition in assay [3] (setting [7]) was 20%; in assay [3] (setting [8]), 97% (active); in assay [3] (at 50.0 µM), 98.7% (active); in assay [4] (setting [7]) it was -8%; in assay [4] (setting [8]), 97% (active); in assay [4] (at 50.0 µM) it was 95.5% (active). In addition, the growth inhibition is 15% in assay [5] (setting [7]); 98% (active) in assay [5] (setting [8]); 98.3% (active) in assay [5] (at 50.0 µM); 23% in assay [6] (setting [7]); 97% (active) in assay [6] (setting [8]); 98.2% (active) in assay [6] (at 50.0 µM).
